# Reference: PubChem BioAssay (NCI)
# The panel holds about 83,000 compounds, 20% with a hit somewhere; the sample as a whole holds those more often.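 Assay: single dose, 48 h. Readout: percent growth (0 = no net growth; negative = cell death). Active: <10.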 Unmarked numbers belong to inactive results. Active and inactive are the calls of the source.
# Tested on: MDA-MB-468 breast
# Experiment: NCI-60 one-dose screen, 48 h (100 = growth as untreated, 0 = no growth, -100 = all killed)
# Details: 10 µM unless noted
row,Compound,growth
1,O=C(Nc1cccc2c(O)c(N=Nc3ccc(S(=O)(=O)Nc4nccs4)cc3)cc(N=Nc3ccc(S(=O)(=O)Nc4nccs4)cc3)c12)C(Cl)Cl,7.35% (active)
2,O=C(Nc1ccccc1S)c1ccccc1,115%
3,CN(C)CCOc1ccc(/C(=C(/CCCl)c2ccccc2)c2ccccc2)cc1,-57.1% (active)
4,CC1(C)[C@@H](NOCCCN)CC[C@]2(C)[C@H]3C(=O)C=C4[C@@H]5C[C@](C)(C(=O)O)CC[C@]5(C)CC[C@@]4(C)[C@]3(C)CC[C@@H]12,-39.5% [100 µM] (active)
5,O=C(Nc1ccc(F)cc1)c1ccccc1,98.3%
6,CNC(=O)c1cc(Oc2ccc3c(c2)sc2nc(-c4ccc(OC)cc4)cn23)ccn1,16.8%
7,O=C(O)c1cn(C2CC2)c2cc(N3CCN(C(=O)N4CCOCC4)CC3)c(F)cc2c1=O,103%
8,ClCCn1cnc2c(SCc3ccccc3)ncnc21,74.8%
9,c1cc(-c2ccc3c(c2)OCO3)n2nccc2n1,95%
10,Cc1cc(C(=O)c2ccc(Cl)cc2)ccc1O,96.1%
11,O=C(O)CC1CCN(c2ccc3nnc(Cl)n3n2)CC1,101%
12,Cn1c(=O)c2c(nc(Nc3cc(=O)[nH]c(=O)[nH]3)n2Cc2ccccc2)n(C)c1=O,84.7%
13,C1=NCCc2ccccc21,109%
14,Nc1nc2ncc(CNc3ccc(C(=O)NC(CCC(=O)NC(CCC(=O)NC(CCC(=O)NC(CCC(=O)NC(CCC(=O)O)C(=O)O)C(=O)O)C(=O)O)C(=O)O)C(=O)O)cc3)nc2c(=O)[nH]1 (stereo not given),131%
15,O=P(O)(c1ccccc1)c1ccccc1I,89.5%
16,Cc1cc(N2CCOCC2)nc(NCc2cc(Nc3ccnc4cc(Cl)ccc34)ccc2F)n1,-71.9% (active)
17,CCN1C(=O)N(CC)C2NC(SC)=NC21 (stereo not given),103%
18,O=c1cc(-c2ccccc2)nc2sc(-c3c[nH]c4ccc(Br)cc34)nn12,87.2%
19,O=C(NNC(=O)N1c2ccccc2C=Cc2ccccc21)c1ccccc1,98.9%
20,COC(=O)CCC(=O)c1ccccc1,115%
21,C=CCOc1ccc(Cl)cc1Cl,111%
22,c1ccc2cc3nc4cc5ccccc5cc4nc3cc2c1,117%
23,CCNC(=O)Oc1ccc(/C(=C(/C)c2ccc(OC)cc2)c2ccc(OCCN3CCCCCC3)cc2)cc1,38.3%
24,CCCOc1cc2ccccc2cc1C(=O)Nc1nc(NC)c2c(ccc3nccc32)[nH]1,-59.7% (active)
25,Cc1cc(C)c2c(c1)N(C)c1ncnc(-n3cnc4cc(C)ccc43)c1CC2C (stereo not given),6.16% (active)
26,O=C(/C=C/c1cccc([N+](=O)[O-])c1)c1ccc(O)c(CN2CCN(c3cc4c(cc3F)c(=O)c(C(=O)O)cn4C3CC3)CC2)c1,-24.5% (active)
27,N/C(=N\C(N)=N\c1nc2ccccc2s1)c1ccncc1,56.6%

row,Compound,growth
1,C=C1C(=O)O[C@H]2[C@H]1CC/C(CNC(=O)c1cc3ccccc3[nH]1)=C\CC[C@@]1(C)O[C@@H]21,-61.7% (active)
2,CC(=O)Nc1ccc(S(=O)(=O)N2C(=O)CCC2C(=O)Nc2ccccc2)cc1 (stereo not given),40.3%
3,N#Cc1ccc(-n2cnc(NC(=O)[C@H]3CCN(C#N)C3)c2)cc1,-38.1% (active)
4,CCN(CC)S(=O)(=O)c1ccc(OC)c(NC(=O)c2[nH]c(C)c3c2CCCCC3=O)c1,10.7%
5,O=C(c1nc2ccccc2[nH]1)C1C(c2ccc(F)cc2)C2CC3CCCCC3N2[C@@]12C(=O)Nc1ccc(Cl)cc12 (stereo not given in full),41.6%
6,CCOC(=O)CCCS(C)(=O)=O,126%
7,O=C(CCN1CCCC1)Nc1ccc2c(Nc3ccccc3)c3ccccc3nc2c1,-14.9% (active)
8,CC1SC(c2ccccc2O)N(NC(=O)CCC(=O)c2nc3ncccc3[nH]2)C1=O (stereo not given),88.1%
9,Cc1ccc(S(=O)(=O)NC(=O)n2cc(-c3ccncc3)c(-c3ccc(Cl)c(O)c3)n2)cc1,101%
10,NC(=O)c1ncn([C@@H]2O[C@H](CO)[C@@H](O)[C@H]2O)n1,83.7%
11,CC(=O)Oc1ccc(C23c4ccccc4C2(OC(C)=O)c2cc(OC(C)=O)ccc23)cc1 (stereo not given),14.8%
12,N#Cc1c(-c2ccccc2)nc2c(c(-c3ccc(Cl)cc3)nn2-c2ccccc2)c1-c1ccc([N+](=O)[O-])cc1,104%
13,O=C1NC(=O)C(c2coc3cc(Br)ccc23)=C1c1c[nH]c2ccccc12,3.29% (active)
14,CN1CCN(Cc2ccc(NC(=O)c3cncc(C#Cc4cnc5[nH]ncc5c4)c3)cc2C(F)(F)F)CC1,40%
15,Cc1cc2nc3c4cc(Cl)ccc4n(CC(=O)NCCN(C)C)c3nc2cc1C,60.6%
16,CC(C)c1ccc(C(C)C(=O)N(CC2=C(C(C)c3ccccn3)c3ccccc3C2)C(C)C)cc1 (stereo not given),24.9%
17,CCCCc1nc(Cl)c(C2CC(c3ccc(S(N)(=O)=O)cc3)=NN2c2ccc(C#N)cc2)[nH]1 (stereo not given),64.5%
18,COC(=O)c1cc(Cl)cc([N+](=O)[O-])c1O,95.3%
19,CC(=O)c1c(C)nc(-c2cc(C)cc(Cl)c2)nc1-c1cccc(Oc2ccccc2)c1,60.8%
20,O=C(CCCCC[P+](c1ccccc1)(c1ccccc1)c1ccccc1)NC(COC(=O)C(Cl)Cl)(COC(=O)C(Cl)Cl)COC(=O)C(Cl)Cl,84.4%
21,NC(=O)c1c(NC(=S)Nc2ccc(OC(F)(F)F)cc2)sc2c1CCC1(C2)OCCO1,94.7%
22,COc1ccc(C2=NN(C(=O)c3cc(OC)c(OC)c(OC)c3)C(c3ccc(N(C)C)cc3)C2)cc1 (stereo not given),22.7%
23,C[C@H](Oc1cc(-c2cnn(C3CCNCC3)c2)cnc1N)c1c(Cl)ccc(F)c1Cl,34.9%
24,CN1C(=O)N(C)C2C1NN=c1s/c(=C\c3c[nH]c4ccccc34)c(=O)n12 (stereo not given),39.5%
25,COc1cccc(NC(=O)c2sc3nc(C)c(C(O)c4ccccc4)cc3c2N)c1 (stereo not given),14.3%
26,Cc1cc(Cc2ccccc2)c(O)c(Cc2ccccc2)c1,95.8%
27,C#Cc1nc2ccccc2c(=O)[nH]1,-46.9% (active)

row,Compound,growth
1,Fc1ccc(CNCCNc2ncnc3c2cnn3-c2ccccc2)cc1,81.4%
2,COc1cccc(/C=C2\Cc3ccccc3C2=O)c1,99.6%
3,NC(N)=N/N=C(/c1ccccc1)c1ccc(F)cc1,14.9%
4,CCOC(=O)c1nn(-c2ccc(S(N)(=O)=O)cc2)c2nc(C)cc(=O)n12,99%
5,Fc1cc2[nH]ncc2c2c3c(c(-c4cn[nH]c4C(F)(F)F)nc12)CCCC3,-20.3% (active)
6,O=C(c1ccccc1)c1ccc(Cl)c([N+](=O)[O-])c1,77.7%
7,COc1ccc(-c2nn(-c3cccc(NC(=O)Nc4ccccc4)c3)cc2-c2ccncc2)cc1Cl,29.4%
8,Fc1ccc2nc(-c3ccc(-c4noc(-c5ccc(Cl)cc5)n4)cc3)[nH]c2c1,110%
9,O=C(CCl)N1CCN(C/C=C/c2ccccc2)CC1,81%
10,CC(C)=CCC[C@](C)(O)[C@H]1CC[C@]2(C)[C@@H]1CC[C@@H]1[C@@]3(C)C/C(=C/c4ccc(Br)cc4)C(=O)C(C)(C)[C@@H]3CC[C@]12C,83.7%
11,COc1ccc(-c2nc(-c3nc4cc(Cl)c(F)cc4[nH]3)c3ccccn23)cc1,54.6%
12,CC[C@H](C)[C@H]1NC(=O)[C@@H](N[C@](C)(O)[C@@H](N)CC(C)C)[C@@H](C)OC(=O)[C@H](Cc2ccc(OC)cc2)N(C)C(=O)[C@@H]2CCCN2C(=O)[C@H](CC(C)C)NC(=O)[C@@H](C)C(=O)[C@H](C(C)C)OC(=O)C[C@@H]1O,-31.2% (active)
13,CC(O)CN(CCO)CCN(CCO)CC(C)O (stereo not given),94.8%
14,O=S(=O)(NC1CC2CCC1C2)c1ccc2c(c1)C(=NO)c1cc(S(=O)(=O)NC3CC4CCC3C4)ccc1-2 (stereo not given),-61.9% (active)
15,C=C1C(=O)O[C@H]2[C@H]1CC/C(COC(=O)NCc1cc(OC)cc(OC)c1)=C\CC[C@@]1(C)O[C@@H]21,10.2%
16,Nc1nc2c(ncn2[C@@H]2O[C@H](CS)[C@@H](O)[C@H]2O)c(=O)[nH]1,97.8%
17,N#C/C(=C\c1ccc2c(c1)OCO2)c1ccccc1,24.8%
18,Cc1ccc(NC(=O)Nc2c(Cl)cccc2Cl)cn1,72.8%
19,CCCCCCc1nc2nc(Cl)c(Cl)nc2[nH]1,31.1%
20,O=C(CCCCCCNC(=O)C(O)(O)C(F)(F)F)Nc1ccc(Br)cc1,8.56% (active)
21,C=C[C@H]1C[C@@H]2C[C@@H]3[C@H]4C/C=C\C(=O)NCCCC5NC(=O)C(=C(O)/C=C/[C@@H]4CC(=O)[C@H]3[C@@H]2[C@H]1C)C5=O (stereo not given in full),-29.9% (active)
22,C=C(C)[C@@H]1CC[C@]2(C(=O)N=C=S)CC[C@]3(C)[C@H](CC[C@@H]4[C@@]5(C)CCC(=O)C(C)(C)[C@@H]5CC[C@]43C)[C@@H]12,11.2%
23,COc1cc(/C=C/C(=O)N2CCN(C(=O)c3cc(OC)c(OC)c(OC)c3)CC2)ccc1OCCCN1C(=O)c2cccc3cccc(c23)C1=O,102%
24,O=S(=O)(NCCCNc1cc(-c2cn(-c3ccccc3)nc2-c2cccc(O)c2)ccn1)c1ccc(C(F)(F)F)cc1,3.04% (active)
25,ON=C(C1CCCCC1)C1CCCCC1,105%
26,COC1=C(c2ccccc2)C(=O)C(OC)=C(c2ccccc2)C1=O,43%
